# Assay results reported in PubChem BioAssay (Tox21).
# Several values for one entry are separate records, joined by “and”; a condition that tells them apart may be missing. Identical values can stand only once. A number with no mark means an inactive call. Results filed as inconclusive are left out. Entries that show only a call come without a potency. Activity calls are given as the source filed them. The call rests on the fitted dose curve; in most records, active means well fitted curve in the direction sought with a large enough effect in the repeat runs; inconclusive means weak or mixed curves; inactive means no such curve, though single readings can be large; an effect the other way counts as inactive or inconclusive.
# Tests used:
# [1] = qHTS RealTime-Glo MT Cell Viability Assay in HEK293 cells - 40 hour (AID 1224874); conditions: RealTime-Glo luminescence; max response: stronger effect = lower value; further: nearly all actives have a fitted effect of over 50% in size
# How it was run: (§1)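 HEK293 cells mixed with RealTime-Glo reagents (NanoLuc plus cell-permeant prosubstrate) at 600 cells/well, preincubated 5 h at 37 C/5% CO2, then given 23 nL compound in DMSO. Nonlytic luminescence from viable cells was read at 0, 8, 16, 24, 32 and 40 h.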
# [2] = A CellTox Green Cytotoxicity Assay to monitor cytotoxicity in HEK293 cells - 24 hour (AID 1224875); conditions: CellTox Green fluorescence; series mostly up to 76.8 µM; further: nearly all actives have a fitted effect of over 45% in size
# How it was run: (§2)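 HEK293 cells premixed with CellTox Green dye were seeded at 600 cells/well and left 5 h at 37 C/5% CO2 before pin transfer of 23 nL compound in DMSO. Fluorescence from dye bound to dead-cell DNA was read during 40 h treatment.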
# [3] = A CellTox Green Cytotoxicity Assay to monitor cytotoxicity in HepG2 cells - 16 hour (AID 1224876); conditions: CellTox Green fluorescence; series mostly up to 76.8 µM; further: nearly all actives have a fitted effect of over 45% in size
# How it was run: (§3)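 HepG2 cells were seeded together with the CellTox Green dye at 600 cells/well, left 5 h at 37 C/5% CO2, then given compounds in DMSO. Fluorescence from dye bound to dead-cell DNA was read repeatedly over 40 h of treatment at 37 C.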
# [4] = A CellTox Green Cytotoxicity Assay to monitor cytotoxicity in HepG2 cells - 24 hour (AID 1224878); conditions: CellTox Green fluorescence; series mostly up to 76.8 µM; further: nearly all actives have a fitted effect of over 45% in size
# How it was run: as §3
# [5] = A CellTox Green Cytotoxicity Assay to monitor cytotoxicity in HepG2 cells - 40 hour (AID 1224879); conditions: CellTox Green fluorescence; series mostly up to 76.8 µM; further: nearly all actives have a fitted effect of over 40% in size
# How it was run: as §3
# [6] = qHTS RealTime-Glo MT Cell Viability Assay in HEK293 cells - 0 hour (AID 1224880); conditions: RealTime-Glo luminescence; series mostly up to 76.8 µM; further: top concentration of the series differs between compounds; nearly all actives have a fitted effect of over 45% in size
# How it was run: as §1
# [7] = A CellTox Green Cytotoxicity Assay to monitor cytotoxicity in HEK293 cells - 32 hour (AID 1224881); conditions: CellTox Green fluorescence; series mostly up to 76.8 µM; further: nearly all actives have a fitted effect of over 40% in size
# How it was run: as §2
# [8] = A CellTox Green Cytotoxicity Assay to monitor cytotoxicity in HepG2 cells - 0 hour (AID 1224882); conditions: CellTox Green fluorescence; series mostly up to 76.8 µM; further: nearly all actives have a fitted effect of over 35% in size
# How it was run: as §3
# [9] = A CellTox Green Cytotoxicity Assay to monitor cytotoxicity in HepG2 cells - 32 hour (AID 1224883); conditions: CellTox Green fluorescence; series mostly up to 76.8 µM; further: nearly all actives have a fitted effect of over 50% in size
# How it was run: as §3
# [10] = A CellTox Green Cytotoxicity Assay to monitor cytotoxicity in HEK293 cells - 8 hour (AID 1224884); conditions: CellTox Green fluorescence; series mostly up to 76.8 µM; further: nearly all actives have a fitted effect of over 35% in size
# How it was run: as §2
# [11] = qHTS RealTime-Glo MT Cell Viability Assay in HepG2 cells - 16 hour (AID 1224885); conditions: RealTime-Glo luminescence; series mostly up to 76.8 µM; further: nearly all actives have a fitted effect of over 50% in size
# How it was run: (§4)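 Cells + NanoLuc/prosubstrate dispensed (600 cells/well) → 5 h at 37 C/5% CO2 → compounds in DMSO transferred → 40 h incubation at 37 C, luminescence read at 0, 8, 16, 24, 32, 40 h.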
# [12] = qHTS RealTime-Glo MT Cell Viability Assay in HEK293 cells - 24 hour (AID 1224886); conditions: RealTime-Glo luminescence; series mostly up to 76.8 µM; further: top concentration of the series differs between compounds; nearly all actives have a fitted effect of over 50% in size
# How it was run: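 Tox21 10K qHTS, HEK293, 600 cells/well, RealTime-Glo reagent co-dispensed with cells; 5 h preincubation, compound by pintool, 37 C, luminescence at 0–40 h.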
# [13] = qHTS RealTime-Glo MT Cell Viability Assay in HEK293 cells - 8 hour (AID 1224887); conditions: RealTime-Glo luminescence; series mostly up to 76.8 µM
# How it was run: as §1
# [14] = qHTS RealTime-Glo MT Cell Viability Assay in HepG2 cells - 0 hour (AID 1224889); conditions: RealTime-Glo luminescence; series mostly up to 76.8 µM; further: nearly all actives have a fitted effect of over 50% in size
# How it was run: as §4
# [15] = A CellTox Green Cytotoxicity Assay to monitor cytotoxicity in HepG2 cells - 8 hour (AID 1224890); conditions: CellTox Green fluorescence; series mostly up to 76.8 µM; further: nearly all actives have a fitted effect of over 45% in size
# How it was run: as §3
# [16] = qHTS assay to identify small molecule antagonists of the estrogen receptor alpha (ER-alpha) signaling pathway using the BG1 cell line in the presence of 0.1 nM 17-beta-estradiol - cell viability counter screen (AID 1259241); conditions: VM7Luc4E2 (BG1) viability, CellTiter-Fluor protease, 22 h, 0.1 nM estradiol agonist added; series mostly up to 92.4 µM; further: nearly all actives have a fitted effect of over 40% in size
# How it was run: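 Viability in VM7Luc4E2 cells after 22 hr compound exposure under 0.1 nM 17beta-estradiol stimulation, by CellTiter-Fluor.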
# [17] = qHTS assay to identify small molecule antagonists of the androgen receptor (AR) signaling pathway using the MDA cell line in the presence of 0.5 nM R1881 - cell viability counter screen (AID 1259242); conditions: MDA-kb2 viability, CellTiter-Fluor protease fluorescence, 16 h; series mostly up to 92.4 µM; further: nearly all actives have a fitted effect of over 45% in size
# How it was run: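 MDA-kb2 cells (human breast carcinoma, stably carrying MMTV-luciferase reporter) were exposed to compounds with 0.5 nM R1881 (final) for 16 hr at 37C, 0% CO2; viability then read as live-cell protease fluorescence (CellTiter-Fluor, 30 min) in the same wells.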
# [18] = A CellTox Green Cytotoxicity Assay to monitor cytotoxicity in HEK293 cells - 16 hour (AID 1224888); conditions: CellTox Green fluorescence, stronger effect = higher value; series mostly up to 76.8 µM; further: nearly all actives have a fitted effect of over 35% in size
# How it was run: as §2
# [19] = target: Androgen receptor (Homo sapiens) (UniProt P10275); assay: qHTS assay to identify small molecule antagonists of the androgen receptor (AR) signaling pathway using the MDA cell line in the presence of 0.5 nM R1881 (AID 1259243); conditions: MDA-kb2 MMTV-luciferase, R1881 0.5 nM, 16 h; series mostly up to 92.4 µM; further: nearly all actives have a fitted effect of over 50% in size; further: potency means the concentration at half of the fitted maximal effect
# How it was run: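 MDA-kb2 human breast carcinoma cells carrying an MMTV-luciferase reporter (AR- and GR-responsive) were plated, rested 5 hr at 37C, dosed with compounds, then stimulated with 0.5 nM R1881 (final) for 16 hr; luminescence was read after ONE-Glo.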
# [20] = qHTS RealTime-Glo MT Cell Viability Assay in HepG2 cells - 32 hour (AID 1224877); conditions: RealTime-Glo luminescence; series mostly up to 76.8 µM; further: nearly all actives have a fitted effect of over 55% in size
# How it was run: as §4
# Chain of Androgen receptor (Homo sapiens) (P10275 whole entry, looked up): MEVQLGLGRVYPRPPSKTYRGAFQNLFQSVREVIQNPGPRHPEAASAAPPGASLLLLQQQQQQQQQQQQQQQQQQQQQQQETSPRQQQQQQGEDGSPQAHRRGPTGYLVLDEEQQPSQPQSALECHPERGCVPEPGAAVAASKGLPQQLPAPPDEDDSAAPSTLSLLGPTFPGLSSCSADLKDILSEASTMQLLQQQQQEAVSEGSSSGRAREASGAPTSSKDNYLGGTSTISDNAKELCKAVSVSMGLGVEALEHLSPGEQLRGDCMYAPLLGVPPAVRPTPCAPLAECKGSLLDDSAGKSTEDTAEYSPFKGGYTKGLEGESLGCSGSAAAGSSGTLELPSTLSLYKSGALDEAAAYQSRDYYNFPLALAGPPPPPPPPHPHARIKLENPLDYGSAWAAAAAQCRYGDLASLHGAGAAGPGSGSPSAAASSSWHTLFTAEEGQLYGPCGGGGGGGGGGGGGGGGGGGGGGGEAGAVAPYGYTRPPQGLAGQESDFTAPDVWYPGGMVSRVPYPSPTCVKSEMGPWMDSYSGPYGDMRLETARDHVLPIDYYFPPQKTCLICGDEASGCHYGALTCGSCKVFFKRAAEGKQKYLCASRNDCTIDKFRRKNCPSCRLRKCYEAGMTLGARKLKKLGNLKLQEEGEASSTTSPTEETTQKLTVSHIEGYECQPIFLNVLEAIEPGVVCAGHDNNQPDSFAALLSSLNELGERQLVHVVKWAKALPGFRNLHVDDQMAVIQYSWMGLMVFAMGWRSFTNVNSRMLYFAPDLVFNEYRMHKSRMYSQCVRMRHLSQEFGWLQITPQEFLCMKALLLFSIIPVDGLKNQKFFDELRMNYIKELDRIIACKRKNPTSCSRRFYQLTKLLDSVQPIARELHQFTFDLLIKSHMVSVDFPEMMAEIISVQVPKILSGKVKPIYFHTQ
smiles,measurement,setting,value
Cc1cccnc1,max response,[1],-5.56% and 0.742%
same,Potency,[2],inactive
same,Potency,[3],inactive
same,Potency,[4],inactive
same,Potency,[5],inactive
same,Potency,[6],inactive
same,Potency,[7],inactive
same,outcome,[8],inactive
same,Potency,[9],inactive
same,outcome,[10],inactive
same,outcome,[11],inactive
same,Potency,[12],inactive
same,Potency,[13],inactive
same,Potency,[14],inactive
same,Potency,[15],inactive
same,Potency,[16],inactive
same,outcome,[17],inactive
CCCCCCCCCCCCOCCO,max response,[1],-14.2% and -3.69%
same,Potency,[2],inactive
same,Potency,[3],inactive
same,Potency,[4],inactive
same,Potency,[5],inactive
same,Potency,[6],inactive
same,Potency,[7],inactive
same,outcome,[8],inactive
same,Potency,[9],inactive
same,outcome,[10],inactive
same,outcome,[11],inactive
same,Potency,[12],inactive
same,Potency,[13],inactive
same,outcome,[18],inactive
same,Potency,[14],inactive
same,Potency,[15],inactive
same,outcome,[17],inactive
same,Potency,[19],inactive
O=c1[nH]c(=O)n([C@H]2C[C@H](O)[C@@H](CO)O2)cc1Br,max response,[1],0.308%
same,Potency,[2],inactive
same,Potency,[3],inactive
same,Potency,[4],inactive
same,Potency,[5],inactive
same,Potency,[6],inactive
same,Potency,[7],inactive
same,outcome,[8],inactive
same,Potency,[9],inactive
same,outcome,[10],inactive
same,outcome,[11],inactive
same,Potency,[12],inactive
same,Potency,[13],inactive
same,outcome,[18],inactive
same,Potency,[14],inactive
same,Potency,[15],inactive
same,Potency,[16],inactive
same,outcome,[17],inactive
N[C@@H](Cc1cc(I)c(Oc2cc(I)c(O)c(I)c2)c(I)c1)C(=O)O,max response,[1],12.3% and 0.808%
same,Potency,[2],inactive
same,Potency,[3],inactive
same,Potency,[4],inactive
same,Potency,[5],inactive
same,Potency,[6],inactive
same,Potency,[7],inactive
same,outcome,[8],inactive
same,Potency,[9],inactive
same,outcome,[10],inactive
same,outcome,[11],inactive
same,Potency,[12],inactive
same,Potency,[13],inactive
same,Potency,[14],inactive
same,Potency,[15],inactive
same,Potency,[16],inactive
same,outcome,[17],inactive
c1ccc2c(c1)ccc1ccccc12,max response,[1],-10.3%
same,Potency,[3],inactive
same,Potency,[4],inactive
same,Potency,[5],inactive
same,Potency,[6],inactive
same,outcome,[8],inactive
same,Potency,[9],inactive
same,outcome,[10],inactive
same,outcome,[11],inactive
same,Potency,[12],inactive
same,Potency,[13],inactive
same,outcome,[18],inactive
same,Potency,[14],inactive
same,Potency,[15],inactive
same,Potency,[16],inactive
same,outcome,[17],inactive
same,Potency,[19],17.2 µM (active)
Fc1ccc(Br)cc1,max response,[1],11.6% and 0.497%
same,Potency,[2],inactive
same,Potency,[3],inactive
same,Potency,[4],inactive
same,Potency,[5],inactive
same,Potency,[6],inactive
same,Potency,[7],inactive
same,outcome,[8],inactive
same,Potency,[9],inactive
same,outcome,[10],inactive
same,outcome,[11],inactive
same,Potency,[12],inactive
same,Potency,[13],inactive
same,outcome,[18],inactive
same,Potency,[14],inactive
same,Potency,[15],inactive
same,Potency,[16],inactive
same,outcome,[17],inactive
COc1ccc(Nc2ccccc2)c(C)c1,max response,[1],2.22% and -26.6%
same,Potency,[2],inactive
same,Potency,[3],inactive
same,Potency,[4],inactive
same,Potency,[5],inactive
same,Potency,[6],inactive
same,Potency,[7],inactive
same,outcome,[8],inactive
same,Potency,[9],inactive
same,outcome,[10],inactive
same,outcome,[11],inactive
same,Potency,[12],inactive
same,Potency,[13],inactive
same,outcome,[18],inactive
same,Potency,[14],inactive
same,Potency,[15],inactive
same,Potency,[16],inactive
O=C(CC(C(=O)OC1CCCCC1)S(=O)(=O)O)OC1CCCCC1 (centres undefined),max response,[1],7.94% and 16.6%
same,Potency,[2],inactive
same,Potency,[3],inactive
same,Potency,[4],inactive
same,Potency,[5],inactive
same,Potency,[6],inactive
same,Potency,[7],inactive
same,outcome,[8],inactive
same,Potency,[9],inactive
same,outcome,[10],inactive
same,outcome,[11],inactive
same,Potency,[12],inactive
same,Potency,[13],inactive
same,Potency,[14],inactive
same,Potency,[15],inactive
same,Potency,[16],inactive
same,outcome,[17],inactive
CC(C)c1ccc(S(=O)(=O)O)cc1,max response,[1],-1.12% and 9.2%
same,Potency,[3],inactive
same,outcome,[20],inactive
same,Potency,[4],inactive
same,Potency,[5],inactive
same,Potency,[6],inactive
same,Potency,[7],inactive
same,outcome,[8],inactive
same,Potency,[9],inactive
same,outcome,[10],inactive
same,outcome,[11],inactive
same,Potency,[12],inactive
same,Potency,[13],inactive
same,outcome,[18],inactive
same,Potency,[14],inactive
same,Potency,[15],inactive
same,Potency,[16],inactive
same,outcome,[17],inactive
CC(O)COCC(C)O (centres undefined),max response,[1],-1.78% and 1.64%
same,Potency,[2],inactive
same,Potency,[3],inactive
same,Potency,[4],inactive
same,Potency,[5],inactive
same,Potency,[6],inactive
same,Potency,[7],inactive
same,outcome,[8],inactive
same,Potency,[9],inactive
same,outcome,[10],inactive
same,outcome,[11],inactive
same,Potency,[12],inactive
same,Potency,[13],inactive
same,outcome,[18],inactive
same,Potency,[14],inactive
same,Potency,[15],inactive
same,Potency,[16],inactive
CCN(CC)CCCC(C)Nc1ccnc2cc(Cl)ccc12 (centres undefined),max response,[1],-13.9%
same,cytotoxicity increase,[3],-7.78% [at 6.97 µM] and 19.1% [at 15.8 µM]
same,"activity change, negative = cytotoxic",[20],11.1% [at 6.97 µM] and -5.44% [at 15.8 µM]
same,cytotoxicity,[4],-7.44% [at 6.97 µM]
same,cytotoxicity increase,[5],-6.76% [at 6.97 µM] and 37% [at 15.8 µM]
same,"activity change, negative = cytotoxicity",[6],-2.92% [at 6.97 µM] and -5.73% [at 15.8 µM]
same,cytotoxicity increase,[7],-12.6% [at 6.97 µM] and 3.44% [at 15.8 µM]
same,cytotoxicity,[8],-5% [at 6.97 µM] and 4.14% [at 15.8 µM]
same,cytotoxicity increase,[9],-6.83% [at 6.97 µM]
same,cytotoxicity increase,[10],-10.7% [at 6.97 µM] and -2.14% [at 15.8 µM]
same,"activity change, negative = cytotoxic",[11],1.09% [at 6.97 µM] and -5.7% [at 15.8 µM]
same,"activity change, negative = cytotoxicity",[12],-16.8% [at 6.97 µM]
same,"activity change, negative = cytotoxicity",[13],-9.86% [at 6.97 µM]
same,"activity change, negative = cytotoxicity",[14],3.19% [at 6.97 µM] and -4.4% [at 15.8 µM]
same,cytotoxicity increase,[15],3.33% [at 6.97 µM] and 10.4% [at 15.8 µM]
